Data as given in PubChem BioAssay (EPA / NIEHS).
Several values for one entry are separate records, joined by “and”; a condition that tells them apart may be missing. Equal values may be shown once. Results filed as inconclusive are left out. A structure can be active in one record and inactive in another. Activity calls are given as the source filed them. How the source made its calls, unless noted: active means hit-call score of the fitted dose curve at least 0.9, where 1 is the maximum; inactive means score below 0.9.

Columns and labels:
[1] = molecular target: Paired box protein Pax-6 (Homo sapiens) (UniProt P26367); test: ATG_Pax6_CIS: Attagene CIS-FACTORIAL HepG2 Assay for human Paired Box 6 (PAX6) (AID 2282956); conditions: HepG2 CIS-FACTORIAL PAX6 reporter transcription, RNA readout; actives raise or lower the signal
Chain of Paired box protein Pax-6 (Homo sapiens) (P26367 whole entry, looked up): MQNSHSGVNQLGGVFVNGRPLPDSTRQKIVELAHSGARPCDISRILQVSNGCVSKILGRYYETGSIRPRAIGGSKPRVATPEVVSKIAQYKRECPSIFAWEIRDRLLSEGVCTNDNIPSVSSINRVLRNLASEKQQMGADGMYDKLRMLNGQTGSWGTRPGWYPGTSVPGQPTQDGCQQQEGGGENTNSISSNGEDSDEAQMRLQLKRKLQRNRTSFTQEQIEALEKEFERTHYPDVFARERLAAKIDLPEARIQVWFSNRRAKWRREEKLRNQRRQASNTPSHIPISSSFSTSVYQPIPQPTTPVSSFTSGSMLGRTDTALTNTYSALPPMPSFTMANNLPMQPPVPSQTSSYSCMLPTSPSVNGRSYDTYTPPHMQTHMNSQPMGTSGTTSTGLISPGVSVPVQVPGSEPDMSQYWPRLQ
Procedure, shortened: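 Transient MRTU transfection of HepG2 → compound exposure 24 h → TriZol RNA, oligo(dT) RT → PCR, 6-FAM primer extension, HpaI cut → capillary electrophoresis; activity fitted both directions against DMSO.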

[2] = ATG_PXRE_CIS: Attagene CIS-FACTORIAL HepG2 Assay for human Pregnane X Receptor Element (PXRE) (AID 2282957); conditions: HepG2 Attagene CIS-FACTORIAL PXRE reporter, mRNA; actives raise or lower the signal
Procedure, shortened: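 Cis-element reporter mRNA in human hepatoma HepG2 cells is measured 24 h post-dosing by RT-PCR, primer-extension labeling and capillary electrophoresis; gain or loss of signal is fitted relative to DMSO.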

[3] = ATG_PPRE_CIS: Attagene CIS-FACTORIAL HepG2 Assay for human Peroxisome Proliferator-activated Response Element (PPRE) (AID 2282958); conditions: HepG2 PPRE cis-element reporter, Attagene transcription factor profiling; actives raise or lower the signal
Procedure, shortened: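 Endogenous PPRE-driven transcription is measured in HepG2 cells carrying transfected multi-reporter constructs. Reporter transcripts are quantified by RT-PCR, HpaI digestion and capillary electrophoresis 24 h after dosing. DMSO baseline, bidirectional fit.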

[4] = ATG_RORE_CIS: Attagene CIS-FACTORIAL HepG2 Assay for human RAR-related Orphan Receptor Element (RORE) (AID 2282959); conditions: HepG2 Attagene cis-factorial RORE reporter, mRNA; actives raise or lower the signal
Procedure, shortened: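 RORE reporter transcripts reflecting endogenous factor activity were read after 24 h compound exposure of transfected HepG2 cells, using reverse transcription, PCR, fluorescent labelling and capillary electrophoresis sizing. Gain or loss fitted against DMSO.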

[5] = ATG_Sox_CIS: Attagene CIS-FACTORIAL HepG2 Assay for human SRY-box transcription factor (SOX) (AID 2282960); conditions: HepG2 Attagene cis-factorial SOX reporter, mRNA; actives raise or lower the signal
Procedure, shortened: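 Reporter transcripts, measured by RT-PCR and capillary electrophoresis of labelled fragments, report endogenous SOX transcription factor activity. Transiently transfected human HepG2 cells receive chemical for 24 h; changes in either direction are fitted relative to DMSO.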

[6] = molecular target: Transcription factor Sp1 (Homo sapiens) (UniProt P08047); test: ATG_Sp1_CIS: Attagene CIS-FACTORIAL HepG2 Assay for human Specificity Protein 1 (Sp1) (AID 2282961); conditions: HepG2 Sp1 cis-reporter transcription, actives raise or lower the signal
Chain of Transcription factor Sp1 (Homo sapiens) (P08047 whole entry, looked up): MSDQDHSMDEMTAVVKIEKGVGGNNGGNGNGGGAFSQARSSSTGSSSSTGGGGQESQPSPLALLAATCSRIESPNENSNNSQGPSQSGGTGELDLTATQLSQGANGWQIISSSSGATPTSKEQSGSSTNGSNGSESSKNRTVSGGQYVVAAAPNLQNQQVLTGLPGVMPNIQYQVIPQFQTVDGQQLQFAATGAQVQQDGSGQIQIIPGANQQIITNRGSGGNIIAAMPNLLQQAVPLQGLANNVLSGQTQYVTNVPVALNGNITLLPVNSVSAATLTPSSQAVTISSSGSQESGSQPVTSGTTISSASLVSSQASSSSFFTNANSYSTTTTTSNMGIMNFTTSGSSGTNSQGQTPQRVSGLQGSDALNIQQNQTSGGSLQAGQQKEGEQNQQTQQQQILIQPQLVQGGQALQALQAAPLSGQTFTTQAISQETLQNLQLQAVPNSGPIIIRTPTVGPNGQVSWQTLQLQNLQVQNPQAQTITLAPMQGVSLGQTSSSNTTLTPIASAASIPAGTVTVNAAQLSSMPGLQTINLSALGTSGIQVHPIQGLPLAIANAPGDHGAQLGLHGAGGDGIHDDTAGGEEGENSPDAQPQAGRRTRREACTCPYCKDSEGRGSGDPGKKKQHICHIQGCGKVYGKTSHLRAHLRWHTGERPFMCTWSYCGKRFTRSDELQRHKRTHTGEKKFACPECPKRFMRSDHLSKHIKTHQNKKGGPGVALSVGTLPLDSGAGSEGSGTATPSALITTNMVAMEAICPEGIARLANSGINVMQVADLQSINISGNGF
Procedure, shortened: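 Read-out is reporter transcript level, measured by RT-PCR and fluorescent capillary electrophoresis after 24 h chemical treatment. System: transiently transfected HepG2 cells reporting endogenous transcription factor activity; gain or loss fitted against DMSO baseline.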

[7] = ATG_SREBP_CIS: Attagene CIS-FACTORIAL HepG2 Assay for human Sterol Regulatory Element Binding (SREBP) (AID 2282962); conditions: HepG2 Attagene cis-factorial SREBP reporter, mRNA; actives raise or lower the signal
Procedure, shortened: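 Transfected HepG2 (cis-regulated reporter library, endogenous TFs) → compound 24 h → total RNA → oligo(dT) RT → reporter-specific PCR → FAM primer extension, HpaI cut → CE fluorescence. Fit bidirectional vs DMSO.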

[8] = molecular target: Signal transducer and activator of transcription 3 (Homo sapiens) (UniProt P40763); test: ATG_STAT3_CIS: Attagene CIS-FACTORIAL HepG2 Assay for human Signal Transducer and Activator of Transcription 3 (STAT3) (AID 2282963); conditions: HepG2, Attagene cis-factorial STAT3 reporter transcription; actives raise or lower the signal
Chain of Signal transducer and activator of transcription 3 (Homo sapiens) (P40763 whole entry, looked up): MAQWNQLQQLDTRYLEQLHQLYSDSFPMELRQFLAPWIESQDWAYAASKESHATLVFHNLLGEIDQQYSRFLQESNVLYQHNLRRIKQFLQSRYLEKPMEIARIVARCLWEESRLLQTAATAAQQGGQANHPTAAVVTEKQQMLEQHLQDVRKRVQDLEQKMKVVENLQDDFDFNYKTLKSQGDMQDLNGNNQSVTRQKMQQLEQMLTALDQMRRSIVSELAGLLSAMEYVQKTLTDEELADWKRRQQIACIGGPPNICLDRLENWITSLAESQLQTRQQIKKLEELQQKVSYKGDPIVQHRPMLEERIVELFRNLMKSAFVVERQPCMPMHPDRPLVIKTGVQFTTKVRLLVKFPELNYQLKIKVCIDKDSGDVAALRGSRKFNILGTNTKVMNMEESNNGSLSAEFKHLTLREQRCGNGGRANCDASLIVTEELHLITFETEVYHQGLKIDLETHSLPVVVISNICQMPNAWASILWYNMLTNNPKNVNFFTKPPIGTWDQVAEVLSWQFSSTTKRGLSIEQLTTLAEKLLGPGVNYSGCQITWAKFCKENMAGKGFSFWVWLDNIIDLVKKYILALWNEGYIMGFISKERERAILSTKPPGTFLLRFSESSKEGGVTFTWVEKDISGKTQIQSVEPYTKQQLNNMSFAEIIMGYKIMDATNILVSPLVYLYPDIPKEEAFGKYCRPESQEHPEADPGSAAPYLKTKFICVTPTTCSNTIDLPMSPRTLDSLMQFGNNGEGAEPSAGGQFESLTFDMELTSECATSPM
Procedure, shortened: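 Transcript-level reporter assay. HepG2 transient MRTU transfection, 24 h exposure, fluorescence detection after RT-PCR and CE; DMSO baseline.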

[9] = ATG_TA_CIS: Attagene CIS-FACTORIAL HepG2 Assay for human TA Basal Promoter (AID 2282964); conditions: HepG2 Attagene CIS-factorial TA basal promoter reporter; actives raise or lower the signal
Procedure, shortened: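 HepG2 cells transiently transfected with multiple reporter units under cis promoter elements, reporting endogenous transcription factor activity; this endpoint tracks the TA basal promoter as background control. Reporter mRNA after 24 h dosing measured by RT-PCR/capillary electrophoresis; bidirectional fits versus DMSO.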

[10] = ATG_TCF_b_cat_CIS: Attagene CIS-FACTORIAL HepG2 Assay for human T-Cell-Factor with beta-catenin (TCF/b-cat) (AID 2282965); conditions: HepG2 TCF/beta-catenin cis-reporter transcription, actives raise or lower the signal
Procedure, shortened: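 HepG2 cells transiently transfected with multiple cis-promoter-regulated reporter transcription units, so endogenous transcription factor activity is measured. Reporter mRNA read 24 hours after dosing by RT-PCR, fluorescent labelling and capillary electrophoresis; bidirectional fitting against DMSO.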

[11] = ATG_TAL_CIS: Attagene CIS-FACTORIAL HepG2 Assay for human TAL Basal Promoter (AID 2282966); conditions: HepG2 Attagene cis-factorial TAL promoter reporter; actives raise or lower the signal;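 further: background control endpoint measuring basal TAL promoter reporter mRNA not a specific factor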
Procedure, shortened: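 In this cell-based multiplex, HepG2 liver cells bearing cis-promoter reporter constructs are dosed for 24 hours. Total RNA is reverse-transcribed and amplified, labelled fragments are sized by capillary electrophoresis, and signal changes are fitted bidirectionally versus DMSO.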

[12] = ATG_TGFb_CIS: Attagene CIS-FACTORIAL HepG2 Assay for human Transforming Growth Factor (TGF) (AID 2282967); conditions: HepG2 Attagene CIS TGFb reporter, mRNA transcription; actives raise or lower the signal
Procedure, shortened: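 HepG2 cells transiently transfected with cis-promoter-driven multiple reporter units measure endogenous TF activity; reporter mRNA quantified at 24 h by RT-PCR, FAM labeling, HpaI digestion and capillary electrophoresis. Bidirectional fit vs DMSO.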

[13] = ATG_VDRE_CIS: Attagene CIS-FACTORIAL HepG2 Assay for human Vitamin D Receptor Element (VDRE) (AID 2282968); conditions: HepG2 VDRE cis-reporter transcription, actives raise or lower the signal
Procedure, shortened: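 RT-PCR/CE readout of reporter mRNA; HepG2, transient transfection, 24 h dosing; DMSO baseline; bidirectional analysis.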

[14] = molecular target: Estrogen receptor (Homo sapiens) (UniProt P03372); test: ATG_ERa_TRANS: Attagene TRANS-FACTORIAL HepG2 Assay for human Estrogen Receptor alpha (ERa) (AID 2282970; active means hit-call score of the fitted dose curve at least 0.9, where 1 is the maximum); conditions: HepG2 Attagene TRANS ERa GAL4 reporter, mRNA
Chain of Estrogen receptor (Homo sapiens) (P03372 whole entry, looked up, the tested form may be a part): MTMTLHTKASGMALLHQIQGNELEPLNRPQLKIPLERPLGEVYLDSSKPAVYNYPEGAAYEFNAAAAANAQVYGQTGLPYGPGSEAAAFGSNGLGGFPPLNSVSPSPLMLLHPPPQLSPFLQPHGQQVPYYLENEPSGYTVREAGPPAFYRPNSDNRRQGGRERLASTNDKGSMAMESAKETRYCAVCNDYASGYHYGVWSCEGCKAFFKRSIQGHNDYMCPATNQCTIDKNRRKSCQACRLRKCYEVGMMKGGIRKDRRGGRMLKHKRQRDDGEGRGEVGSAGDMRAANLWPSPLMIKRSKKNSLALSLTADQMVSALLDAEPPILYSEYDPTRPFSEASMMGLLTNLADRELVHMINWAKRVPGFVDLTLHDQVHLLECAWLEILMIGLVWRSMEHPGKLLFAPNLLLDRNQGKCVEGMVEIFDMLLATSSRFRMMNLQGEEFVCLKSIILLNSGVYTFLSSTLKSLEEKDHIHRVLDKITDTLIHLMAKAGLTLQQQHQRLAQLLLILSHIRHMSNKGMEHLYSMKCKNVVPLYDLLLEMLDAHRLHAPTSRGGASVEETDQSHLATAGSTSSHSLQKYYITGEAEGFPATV
Procedure, shortened: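 After 24 h of compound treatment, RNA from HepG2 cells bearing transfected GAL4-UAS reporter constructs is converted to cDNA, amplified and fluorescently labelled. Capillary electrophoresis resolves the ERa-linked reporter; DMSO serves as negative control.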

[15] = molecular target: X-box-binding protein 1 (Homo sapiens) (UniProt P17861); test: ATG_Xbp1_CIS: Attagene CIS-FACTORIAL HepG2 Assay for human X-box Binding Protein 1 (XBP1) (AID 2282972); conditions: HepG2 XBP1 cis-element reporter, Attagene multiplex; actives raise or lower the signal
Chain of X-box-binding protein 1 (Homo sapiens) (P17861 whole entry, looked up): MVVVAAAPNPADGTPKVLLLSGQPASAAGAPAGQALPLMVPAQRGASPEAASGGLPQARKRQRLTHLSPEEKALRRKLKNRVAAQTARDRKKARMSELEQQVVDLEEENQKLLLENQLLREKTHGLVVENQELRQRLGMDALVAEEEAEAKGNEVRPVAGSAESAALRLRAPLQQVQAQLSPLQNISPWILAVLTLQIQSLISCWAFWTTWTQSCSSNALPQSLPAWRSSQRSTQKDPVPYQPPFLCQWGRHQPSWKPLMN
Procedure, shortened: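 HepG2, transient MRTU transfection (cis-promoter driven), 24 h compound exposure. Total RNA → oligo(dT) RT → PCR → 6-FAM labeling → HpaI cut → CE. Bidirectional fit vs DMSO.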

[16] = ATG_M_19_TRANS: Attagene TRANS-FACTORIAL HepG2 Assay for M19 Transcription Factor (Internal Marker) (AID 2282974; active means hit-call score of the fitted dose curve at least 0.9, where 1 is the maximum); conditions: HepG2 Attagene TRANS-FACTORIAL M19 internal marker reporter
Procedure, shortened: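 Background-control readout: after 24 h chemical exposure of transfected HepG2 carrying GAL4-driven reporter units, RNA was reverse-transcribed, amplified, fluorescently labeled and sized by capillary electrophoresis; gain-of-signal fit against DMSO.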

[17] = ATG_GAL4_TRANS: Attagene TRANS-FACTORIAL HepG2 Assay for GAL4 (Internal Marker) (AID 2282976; active means hit-call score of the fitted dose curve at least 0.9, where 1 is the maximum); conditions: HepG2 Attagene TRANS GAL4 internal marker reporter
Procedure, shortened: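 RT-PCR/capillary electrophoresis readout of reporter mRNA. HepG2, transient MRTU transfection (GAL4-UAS reporters), 24 h compound exposure. Background-control endpoint, positive direction vs DMSO baseline.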

[18] = molecular target: Estrogen-related receptor gamma (Homo sapiens) (UniProt P62508); test: ATG_ERRg_TRANS: Attagene TRANS-FACTORIAL HepG2 Assay for human Estrogen-Related Receptor gamma (ERRg) (AID 2282977; active means hit-call score of the fitted dose curve at least 0.9, where 1 is the maximum;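 further: hits increase reporter signal over DMSO so potencies reflect activators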); conditions: HepG2 Attagene TRANS reporter, ERRg transactivation
Chain of Estrogen-related receptor gamma (Homo sapiens) (P62508 whole entry, looked up, the tested form may be a part): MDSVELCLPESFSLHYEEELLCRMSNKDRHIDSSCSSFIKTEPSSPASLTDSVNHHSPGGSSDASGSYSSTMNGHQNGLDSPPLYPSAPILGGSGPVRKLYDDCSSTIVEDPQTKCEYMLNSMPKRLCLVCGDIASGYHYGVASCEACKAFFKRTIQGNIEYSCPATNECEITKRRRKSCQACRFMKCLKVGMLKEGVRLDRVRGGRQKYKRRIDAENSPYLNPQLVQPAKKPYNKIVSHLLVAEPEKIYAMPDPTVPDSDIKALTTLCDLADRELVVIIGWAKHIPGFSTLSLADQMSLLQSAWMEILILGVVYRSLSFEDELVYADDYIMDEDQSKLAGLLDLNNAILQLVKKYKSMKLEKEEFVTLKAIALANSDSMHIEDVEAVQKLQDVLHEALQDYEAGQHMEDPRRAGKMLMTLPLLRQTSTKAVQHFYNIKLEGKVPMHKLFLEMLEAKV
Procedure, shortened: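 Transfect HepG2 with multiple GAL4-UAS reporter transcription units; dose chemicals 24 h; isolate RNA, reverse-transcribe with oligo(dT), PCR-amplify, label with 6-FAM, digest with HpaI; size fragments by capillary electrophoresis. DMSO serves as negative control.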

Measured: AC50

Oc1ccc(O)cc1
active: [3] 62.5 µM | [6] 29.1 µM | [14] 59.9 µM | [15] 114 µM
not listed: [16] | [17] | [18]
inactive: all other assays above

CC(=O)O[C@]1(C(C)=O)CC[C@H]2[C@@H]3C=C(Cl)C4=CC(=O)[C@@H]5C[C@@H]5[C@]4(C)[C@H]3CC[C@@]21C
active: [1] 27.3 µM and 66.1 µM and 100 µM | [2] 184 µM and 142 µM and 61.5 µM | [5] 100 µM | [6] 154 µM and 170 µM | [9] 54.5 µM | [11] 47.7 µM | [13] 24.1 µM | [15] 45.5 µM and 51.8 µM and 43 µM
inactive: [1] | [2] | [3] | [4] | [5] | [6] | [8] | [9] | [10] | [11] | [12] | [13] | [15] | [16] | [17]

NC=O
not listed: [14] | [16] | [17]
inactive: all other assays above
